Reference: PubChem BioAssay AID1028 (SRMLSC, 2008)
Potency and affinity values are given separately. Values without a mark were called inactive.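 Rule for the calls: active = enzyme inhibitor confirmed by dose series, half-maximal inhibitory concentration at most 40 µM; inactive = the rest.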

target: diphosphomevalonate decarboxylase (Streptococcus pneumoniae D39) (UniProt Q9FD53); assay: S. pneumoniae DPM-DC inhibition retest, confirmation, biochemical, cuvette format, coupled NADH fluorescence (AID 1028); settings: purified DPM-DC, rate, at 50 µM, stronger effect = higher value

SMILES | inhibition [%]
Nc1ccc2oc(-c3ccc(F)cc3)nc2c1 | 13.4
COc1ccc2nc(-c3cc(OC)c(OC)c(OC)c3)oc2c1 | 3.99
O=C(c1ccccc1-n1sc2ccccc2c1=O)N1CCCC1 | 16.1
COc1ccc2nc(-c3ccncc3)oc2c1 | 4.83
COc1ccc2oc(-c3cccc(N)c3)nc2c1 | -0.79
Fc1cccc(-c2nc3ccccc3o2)c1 | 4.51
Cc1ccc(-c2nc3ccccc3o2)cc1F | 9.15
COc1ccc2oc(-c3cccc(C)c3)nc2c1 | 2.37
Cc1ccc(C)c(-c2nc3cc(N)ccc3o2)c1 | 0.87
Cc1ccc(C)c(-c2nc3c(N)cccc3o2)c1 | 6.19
O=C(c1ccccc1-n1sc2ccccc2c1=O)N1CCOCC1 | 13.7
Nc1ccc2oc(-c3cccc(Cl)c3)nc2c1 | 8.07
COc1ccc2nc(-c3ccccc3C)oc2c1 | 4.59
Cc1ccc(C)c(-c2nc3ccc(N)cc3o2)c1 | 13
Cc1ccc(C)c(-c2nc3ccccc3o2)c1 | -0.27
COc1ccc2oc(-c3ccc(C)cc3)nc2c1 | -3.06
COc1ccc(-c2nc3ccccc3o2)cc1 | 6.86
COc1ccc2nc(-c3ccc(C)cc3)oc2c1 | 5.23
Cc1ccc(-c2nc3ccccc3o2)cc1 | 7.2
Cc1ccc(-c2nc3cc(N)ccc3o2)cc1F | 16
c1ccc(-c2nc3ccccc3o2)cc1 | 2.96
Cc1ccc(C)c(-c2nc3cccc(N)c3o2)c1 | -0.39
CN(C)C(=O)c1ccccc1-n1sc2ccccc2c1=O | 16.7
Cc1ccccc1-c1nc2ccccc2o1 | 1.75
